Reference: PubChem BioAssay AID1347416 (National Center for Advancing Translational Sciences (NCATS), 2020)
Out of some 4,100 compounds screened, about 1,600 (39%) were called active. Not shown: some 25% with an inconclusive outcome. Calls follow the shape of the dose curve; as a rule, active = well fitted inhibition curve with a large enough effect; inconclusive = small, poorly fitted or top-dose-only effect; inactive = no such curve, though single readings can be large or run the other way. Some of the results follow. Entries that show only a call come without a potency.

Assay: qHTS Validation assay for Inhibitors of Plasmodium falciparum Dd2 growth in vitro; also: nearly all actives have a fitted effect of over 70% in size
Conditions: P. falciparum Dd2 in RBCs, SYBR Green growth, 72 h; series mostly up to 28.7 µM
Excerpt: Malaria, a parasitic disease spread to humans through the bite of a Plasmodium infected Anopheles mosquito, continues to be a global health burden affecting millions of people, with an estimated 228 million cases and 405,000 deaths in 2018. Concerns about safety and limitations of current antimalarial treatments strongly emphasize the need to develop new therapeutic options. The scarce number of chemotypes and validated drug targets with efficacy against the liver stage, have hindered development of new antimalarials. To address this, a chemoprophylactic drug discovery effort was conducted through a combined phenotypic high-throughput asexual blood stage and liver stage screen, providing a robust foundation to identify liver-stage active lead chemotypes. Compounds were initially screened against Plasmodium falciparum Dd2 strain parasites using a in vitro SYBRGreen-1 based 72 hr proliferation assay to identify novel chemotypes to advance to liver stage assays. NIH/NCATS Early Translation Branch Assay Submitter (PI): Anton Simeonov Ph.D.
[…] Assay Protocol: PROTOCOL TABLE (as described by Inglese et al., 2007) SEQUENCE No. (e.g., 1, 2, 3, etc.); PARAMETER (e.g., Cells, Incubation, Reagent, etc.); VALUE; DESCRIPTION SEQUENCE, Parameter, Description 1; Reagent; 3 uL complete malaria growth medium, 1536 TC treated Black clear bottom plate 2; Controls; 23 nL positive control artesunate (300 nM final) to column 1; Neutral control DMSO to columns 2-4 3; Compound; 23 nL of compounds in dose response concentration (29 uM to 0.5 nM final) 4; Reagent; 5 uL malaria infected red blood cells (2.5% hematocrit final, 0.3% parasitemia 5; Time; 72 hours at 37C (5% O2, 5% CO2, 90% N2; 95% Rh) 6; Reagent; 2 uL lysis buffer/SYBRGreen-1, 25 sec shake immediately following dispense 7; Time; ~16 hours at 37C (5% O2, 5% CO2, 90% N2; 95% Rh) 8; Detector; EnVision (PerkinElmer) bottom read at 485/14nm excitation and 535/25 nm emission NOTES (numbers refer to sequence above): 1; Complete Malaria Growth Media: 1X RPMI-1640 w/L-glutamine, 5.5g/L Albumax II, 367 uM Hypoxanthine, 25 mM HEPES, 0.25% Sodium Bicarbonate, 35 uM Gentamicin sulfate 2; Controls were added using the Kalypsis Pintool (Wako USA) equipped with 1536 pinhead 3; Compounds were added in a 7-point, titration with a high final concentration of 29 uM by Pintool from seven inter-plate titrations of library plates and two DMSO control plates at the beginning and end (see Yasgar et al., 2008). 4; Red blood cells infected with Plasmodium falciparum Dd2 parasites were used. 6; Lysis buffer: 20 mM Tris-HCl, 10 mM EDTA, 0.16% Saponin, 1.6% Triton-X, 10X SYBR Green. REFERENCE: Inglese J, Shamu CE, Guy RK. 2007. Reporting data from high-throughput screening of small-molecule libraries. Nat Chem Biol. doi:10.1038/nchembio0807-438 Yasgar A, Shinn P, Jadhav A, Auld D, Michael S, Zheng W, Austin CP, Inglese J, Simeonov A. 2008. Compound Management for Quantitative High-Throughput Screening. J Lab Autom 13:79-89. doi:10.1016/j.jala.2007.12.004
Potency is read from the fitted curve at half-maximal effect.

Row | Structure (SMILES) | Potency
1 | CC(Oc1ccc(F)cc1)C(=O)Nc1cc(Cl)ccc1-n1cncn1 (stereo unspecified) | 6.68 µM (active)
2 | O=c1c2c([nH]c3ccccc13)CCCC2 | 6.68 µM (active)
3 | O=C1CN(Cc2ccc(-c3ccccc3)cc2)CCN1c1cc(Cl)ncn1 | inactive
4 | N#CC(=C1CCCC1)c1nc(-c2ccccc2O)cs1 | 9.44 µM (active)
5 | Cc1cccc(Oc2nc(-c3ccccn3)nc3ccccc23)c1 | 7.5 µM (active)
6 | CCN(CC)c1ccc(-n2nc3cc(C)c(NC(=O)c4ccccc4F)cc3n2)cc1 | inactive
7 | COc1cc2c(cc1OC)CN(C(=O)c1ccco1)CC2 | inactive
8 | O[C@@H]1CC(CNCc2cccc(Cl)c2)(COc2ccccc2)C[C@@H]1O (stereo partly specified) | 3.85 µM (active)
9 | COc1cccc(S(=O)(=O)N2C[C@@H](Oc3ccccc3)C[C@@H]2C(=O)N2CCOCC2)c1 | inactive
10 | CCc1ccc(NC(=O)C(=O)NCC(c2ccc3c(c2)OCO3)N2CCOCC2)cc1 (stereo unspecified) | inactive
11 | O=C(c1ccco1)N1CCCN(c2cc(-c3ccc(Br)cc3)[nH]n2)CC1 | inactive
12 | CC1=C[C@@H](CNCc2cccnc2)[C@H](C(C)C)C[C@H]1Cc1nnc(-c2ccc(N(C)C)cc2)o1 | 5.31 µM (active)
13 | COCCOc1cc(=O)n2c(c1C(=O)NCc1ccc(OC)cc1)CCOCC2 | inactive
14 | Cn1c(=S)c2[nH]c(SCCN3CCCC3)nc2n(C)c1=O | inactive
15 | O=S(=O)(c1ccc2ccccc2c1)N1CCN(C(=S)Nc2ccccc2F)CC1 | 4.22 µM (active)
16 | CC(=O)Nc1ccc(NS(=O)(=O)c2cc(Br)cc3c2N(C(=O)C2CC2)CC3)cc1 | inactive
17 | COc1ccc(OCCn2cc(C(=O)c3ccco3)c3ccccc32)cc1 | 2.11 µM (active)
18 | Cc1ncc2n1C(=O)N(C1CCN(Cc3ccnn3C)CC1)C2 | inactive
19 | CC(=O)Nc1cc[n+](C(C)C(=O)c2ccc(Br)cc2)cc1 (stereo unspecified) | inactive
20 | COc1ccc(-c2cc(=O)oc3c4c(ccc23)OCN(Cc2ccccc2)C4)cc1 | 2.99 µM (active)
21 | Cc1cccc(-c2ccc3c(c2)C(=O)N2C[C@H](O)C[C@H]2C(=O)N3)c1C | inactive
22 | CCc1ccc2c(c1)cc(CN(C(=S)Nc1cccc(C)c1)C1CC1)c1nnnn12 | 3.35 µM (active)
23 | COCCN(CCOC)c1nc(N)c2c(N)nc3c(c2c1C#N)CC(=O)N3Cc1ccc(Cl)cc1 | 5.96 µM (active)
24 | COc1ccccc1NC(=O)N1CCOc2ccc(CN3CCc4ccccc4C3)cc2C1 | 2.37 µM (active)
25 | Cc1ccc(OC2(C(=O)NC(C)c3nn[nH]n3)CCNCC2)cc1 (stereo unspecified) | inactive
26 | CC1=C[C@@H](CNCc2cccnc2)[C@H](C(C)C)C[C@H]1Cc1nnc(-c2ccc([N+](=O)[O-])cc2)o1 | 5.31 µM (active)
